# Assay results: PubChem BioAssay (EPA / NIEHS)
# The source made the active and inactive calls. Rule for the calls: active = hit-call score of the fitted dose curve at least 0.9, where 1 is the maximum; inactive = score below 0.9.
# Assay: CCTE_Simmons_MITO_inhib_resp_rate: CCTE's HepG2 Seahorse XF Respirometric Screening Assay at Inhibited Respiratory State [full ETC block], Simmons Lab (AID 2284006)
# Details: actives raise or lower the signal
# Protocol: CCTE_Simmons_MITO is cell-based, respirometric assay using HepG2 cells and a Seahorse XF Analyzer to measure oxygen consumption rates over four temporal phases spanning a total of 72 minutes: pre-injection (pre-treatment), basal (following test compound injection), maximal (following FCCP uncoupler injection), and inhibited (following rotenone/antimycin A injection)CCTE_Simmons_MITO_inhib_resp_rate is one of 4 assay components calculated from the CCTE_Simmons_MITO assay. It is designed to make measurements of inhibited respiration using a form of respirometric reporter, as detected with […] signals by Seahorse XF96 technology. Data from the assay component CCTE_Simmons_MITO_inhib_resp_rate was analyzed at the endpoint, CCTE_Simmons_MITO_inhib_resp_rate_OCR, with bidirectional fitting relative to DMSO as the negative control and baseline of activity. Using a type of respirometric reporter, measures of inhibited respiration for gain or loss-of-signal activity can be used to understand cellular oxygen consumption as it relates to cellular respiration. To generalize the intended target to other relatable targets, this assay endpoint is annotated to the mitochondria intended target family, where the subfamily is respiration.
# Test chemicals were administered as a titrated series of 7 concentrations from 125 nM up to 100 uM [final] prior to kinetic endpoint detection at 6 minute intervals [3 min mix followed by 3 minutes measure] for 72 minutes. Three biological replicates of technical singles were run for every chemical concentration tested. Dimethylsulfoxide [DMSO] was used as the vehicle control. The electron transport chain inhibitor fenpyroximate was used as the positive control for decreased basal respiration and was administered as a titrated series of 6 concentrations from 250 nM up to 2.75 uM [final] with technical triplicates for the top concentration only. The uncoupler 2,4-dintirophenol was used as the positive control for increased basal respiration and was administered as a titrated series of 6 concentrations from 938 nM up to 40 uM [final] with technical triplicates for the top concentration only. A Seahorse XF Analzyer is required to measure the response.
row,Compound,outcome
1,O=C(O)C(F)(F)C(F)(F)C(F)(F)C(F)(F)C(F)(F)C(F)(F)C(F)(F)C(F)(F)C(F)(F)C(F)(F)F,inactive
2,COc1cc(-c2ccc(N)c(OC)c2)ccc1N,inactive
3,O=C(Nc1ccc2[nH]ccc2c1)c1cc2cc(F)ccc2n1Cc1cccc(F)c1,inactive
4,CCCCCCCCc1ccc(O)cc1,inactive
5,C=C(C)C(=O)[O][Sn]([CH2]CCC)([CH2]CCC)[CH2]CCC,inactive
6,CCOP(=S)(OCC)Oc1nc(Cl)c(Cl)cc1Cl,inactive
7,CCC(C)(C)c1ccc(O)c(C(C)(C)CC)c1,inactive
8,O=[N+]([O-])c1ccc(O)c([N+](=O)[O-])c1,inactive
9,CC(C)(C)CC(C)(C)c1ccc(O)cc1,inactive
10,CC(=O)[O][Hg][c]1ccccc1,inactive
11,O=C1C2(Cl)C3(Cl)C4(Cl)C(Cl)(Cl)C5(Cl)C3(Cl)C1(Cl)C5(Cl)C24Cl (stereo not drawn),inactive
12,CC(C)(c1ccccc1)c1ccc(O)c(C(C)(C)c2ccccc2)c1,inactive
13,C[C@]12CCC(=O)C[C@@H]1CC[C@@H]1[C@@H]2CC[C@]2(C)[C@@H](O)CC[C@@H]12,inactive
